Compound activity: PubChem, several laboratories
Rows were chosen to be rich in hits. Some 5.4% of all compounds tested hit in one or more screens of this group.
Mdm2-MdmX inh: inhibitors of human Mdm2/MdmX interaction; SaOS-2 split-luciferase Mdm2/MdmX complementation, luminescence; O15151+Q00987; 330,000 tested, 3% active; inhibition, % at 8 µM; AID 485346;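 active means inhibition of at least 50% at 8 µM in the primary screen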
Target sequence (O15151 whole entry, looked up): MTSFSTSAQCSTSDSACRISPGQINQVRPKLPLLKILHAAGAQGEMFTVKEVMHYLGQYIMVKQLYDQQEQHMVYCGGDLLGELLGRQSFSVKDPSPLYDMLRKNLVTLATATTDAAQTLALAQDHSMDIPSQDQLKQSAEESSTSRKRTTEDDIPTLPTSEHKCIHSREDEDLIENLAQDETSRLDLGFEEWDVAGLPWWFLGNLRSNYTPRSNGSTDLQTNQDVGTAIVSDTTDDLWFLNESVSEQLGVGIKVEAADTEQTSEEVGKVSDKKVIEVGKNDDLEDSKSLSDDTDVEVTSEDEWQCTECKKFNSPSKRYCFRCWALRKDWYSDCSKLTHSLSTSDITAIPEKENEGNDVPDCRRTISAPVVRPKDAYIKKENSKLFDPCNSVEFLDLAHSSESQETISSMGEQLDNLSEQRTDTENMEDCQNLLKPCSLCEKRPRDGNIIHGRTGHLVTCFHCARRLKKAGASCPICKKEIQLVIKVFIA
Target sequence (Q00987 whole entry, looked up): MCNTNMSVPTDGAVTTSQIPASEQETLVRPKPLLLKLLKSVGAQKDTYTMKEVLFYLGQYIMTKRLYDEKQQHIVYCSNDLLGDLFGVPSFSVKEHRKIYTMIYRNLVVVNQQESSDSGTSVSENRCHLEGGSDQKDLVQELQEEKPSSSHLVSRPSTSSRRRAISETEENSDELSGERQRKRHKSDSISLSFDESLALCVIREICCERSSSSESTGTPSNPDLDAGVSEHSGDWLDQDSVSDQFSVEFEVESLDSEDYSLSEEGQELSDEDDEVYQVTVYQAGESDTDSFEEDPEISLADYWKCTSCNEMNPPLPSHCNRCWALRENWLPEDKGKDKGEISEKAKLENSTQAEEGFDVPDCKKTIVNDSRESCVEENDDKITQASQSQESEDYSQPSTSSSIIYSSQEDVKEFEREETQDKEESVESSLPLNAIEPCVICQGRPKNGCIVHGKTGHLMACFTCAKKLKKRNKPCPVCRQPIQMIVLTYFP
Calb FLC: affects C. albicans growth with fluconazole; C. albicans CaCi-2 (fluconazole-resistant clinical isolate) + fluconazole, Alamar Blue growth, 48 h; growth inhibition, % (concentration not given with the values); 300,000 tested, 0.57% active;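 active means growth inhibition above about 58% in most replicates, limit read from the data, passing the limit was not always enough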;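 further: all wells also contain fluconazole at 8 µg/ml as a sub-toxic cotreatment; 0% = median of DMSO wells and 100% = median of geldanamycin control wells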
MPTP block: blocks calcium-induced mitochondrial swelling; 360,000 tested, 1.4% active; AID 602449; inhibition, % at 10 µM; isolated mouse mitochondria, Ca2+ swelling absorbance, 30 min;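 active means inhibition of 50% or more, scaled per plate between neutral and stimulator controls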;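 further: 0% = DMSO wells given calcium and 100% = 1 mM EGTA wells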
Beta apoptosis: beta cell apoptosis inhibition; protection from apoptosis, % (test concentration not listed); 300,000 tested, 0.8% active; INS-1E cytokine-induced death, ATP luminescence, 48 h; percent of positive-control rescue, neutral wells zero; AID 435005;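 active means Every replicate reaches about 75%, or at least half do and their mean reaches it too, limit read from the data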;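 further: 0% = cytokine-treated negative control wells and 100% = positive control rescue; higher means more ATP so stronger rescue from cytokine killing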
SKKanGAS inh: SKKanGAS growth inhibition; S. pyogenes SKKanGAS, kanamycin growth, BacTiter-Glo, 6 h; AID 1662; 300,000 tested, 1.3% active; inhibition, % at 7.5 µM;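 active means mean replicate score, as percent of positive control median, at least 50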;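 further: strain carries kanamycin resistance gene driven by streptokinase promoter and grows in 40 µg/ml kanamycin; loss of luminescence reflects streptokinase promoter inhibition or plain growth inhibition; 0% = median of DMSO wells and 100% = positive control at its reference dose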
CSC inhib: blocks cancer stem cells. cancer stem cell-like cells viability, luminescence. inhibition, % at 7.5 µM. 300,000 tested, 1.1% active; in the data active means inhibition above about 75%; tested in HMLE shEcad cells
MPTP counter: membrane potential counter-screen of mitochondrial pore inhibitors. AID 624504. 5,000 tested, 78% active. isolated mitochondria, Rhodamine 123 fluorescence. inhibition, % at 10 µM. shares compounds with MPTP block; in the data active means inhibition above about 22%;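 further: 0% = DMSO vehicle and 100% = positive control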
MPTP swell DR: dose response confirmation of mitochondrial permeability transition pore inhibitors; IC50, µM; isolated mitochondria swelling, absorbance; shares compounds with MPTP block; 780 tested, 58% active; AID 651561; in the data active means IC50 below about 20 µM
MPTP counter DR: active in counter-screen for permeability transition pore inhibitors; shares compounds with MPTP block; isolated mitochondria counterscreen, fluorescence read-out; IC50, µM; 780 tested, 49% active; AID 651564; in the data active means IC50 below about 80 µM
* marks the source's active call; other numbers are inactive results; / = not tested or not shown.

SMILES	Mdm2-MdmX inh	Calb FLC	MPTP block	Beta apoptosis	SKKanGAS inh	CSC inhib	MPTP counter	others
CCOc1cc(C2NCc3ccccc3-n3cccc32)ccc1O (centres undefined)	8	3	88*	-5	-2	1	-8	MPTP swell DR=7.1*;MPTP counter DR=>80
CCc1c(C)nc(N)nc1N1N=C1SC(C(C)=O)C(C)=O	0	-1	-2	-4	6	4	/
O=C(Nc1ccc(Cl)cc1)N1CC2CC(C1)c1cccc(=O)n1C2 (centres undefined)	13	-7	60*	-7	-8	-8	103*
O=C(Cc1ccccc1)OCCNC(=O)c1cccnc1	18	-11	-1	/	-5	/	/
CC(NCc1cccc(Cl)c1Cl)C(O)c1ccccc1 (centres undefined)	-1	-6	72*	0	16	-7	-3	MPTP swell DR=>100;MPTP counter DR=>80
O=C1NC(=O)C(CCc2ccncc2)(Cc2ccc3c(c2)OCO3)C(=O)N1CCc1ccccc1 (centres undefined)	4	10	2	-1	-10	11	/
CCOC(=O)C1(CCOc2ccccc2)CCN(Cc2ccc(C)s2)CC1	17	-18	65*	19	8	41	82*
CCNC(=S)N(C)CCc1cc2c(c(OC)c1C=C1C(=O)N(C)C(=O)N(C)C1=O)OCO2	6	-27	34	-3	5	2	/
CN(C)[C@@H]1C(=O)C(C(N)=O)=C(O)[C@@]2(O)C(=O)C3=C(O)c4c(O)cccc4[C@@](C)(O)[C@H]3C[C@@H]12	19	/	/	-2	1	-4	/
